This excerpt belongs to a sample that is enriched for hits.
mHTT CaM bind – inhibitors of human mutant huntingtin-calmodulin interaction; 3.6% of 190,000 active; P42858; AID 1671202; AlphaScreen His-mHTT/GST-CaM binding, luminescence; inhibition, % at 15 µM;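 also: 0% = both proteins with DMSO and 100% = one protein alone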
Target sequence (P42858 whole entry, looked up, stated change not applied): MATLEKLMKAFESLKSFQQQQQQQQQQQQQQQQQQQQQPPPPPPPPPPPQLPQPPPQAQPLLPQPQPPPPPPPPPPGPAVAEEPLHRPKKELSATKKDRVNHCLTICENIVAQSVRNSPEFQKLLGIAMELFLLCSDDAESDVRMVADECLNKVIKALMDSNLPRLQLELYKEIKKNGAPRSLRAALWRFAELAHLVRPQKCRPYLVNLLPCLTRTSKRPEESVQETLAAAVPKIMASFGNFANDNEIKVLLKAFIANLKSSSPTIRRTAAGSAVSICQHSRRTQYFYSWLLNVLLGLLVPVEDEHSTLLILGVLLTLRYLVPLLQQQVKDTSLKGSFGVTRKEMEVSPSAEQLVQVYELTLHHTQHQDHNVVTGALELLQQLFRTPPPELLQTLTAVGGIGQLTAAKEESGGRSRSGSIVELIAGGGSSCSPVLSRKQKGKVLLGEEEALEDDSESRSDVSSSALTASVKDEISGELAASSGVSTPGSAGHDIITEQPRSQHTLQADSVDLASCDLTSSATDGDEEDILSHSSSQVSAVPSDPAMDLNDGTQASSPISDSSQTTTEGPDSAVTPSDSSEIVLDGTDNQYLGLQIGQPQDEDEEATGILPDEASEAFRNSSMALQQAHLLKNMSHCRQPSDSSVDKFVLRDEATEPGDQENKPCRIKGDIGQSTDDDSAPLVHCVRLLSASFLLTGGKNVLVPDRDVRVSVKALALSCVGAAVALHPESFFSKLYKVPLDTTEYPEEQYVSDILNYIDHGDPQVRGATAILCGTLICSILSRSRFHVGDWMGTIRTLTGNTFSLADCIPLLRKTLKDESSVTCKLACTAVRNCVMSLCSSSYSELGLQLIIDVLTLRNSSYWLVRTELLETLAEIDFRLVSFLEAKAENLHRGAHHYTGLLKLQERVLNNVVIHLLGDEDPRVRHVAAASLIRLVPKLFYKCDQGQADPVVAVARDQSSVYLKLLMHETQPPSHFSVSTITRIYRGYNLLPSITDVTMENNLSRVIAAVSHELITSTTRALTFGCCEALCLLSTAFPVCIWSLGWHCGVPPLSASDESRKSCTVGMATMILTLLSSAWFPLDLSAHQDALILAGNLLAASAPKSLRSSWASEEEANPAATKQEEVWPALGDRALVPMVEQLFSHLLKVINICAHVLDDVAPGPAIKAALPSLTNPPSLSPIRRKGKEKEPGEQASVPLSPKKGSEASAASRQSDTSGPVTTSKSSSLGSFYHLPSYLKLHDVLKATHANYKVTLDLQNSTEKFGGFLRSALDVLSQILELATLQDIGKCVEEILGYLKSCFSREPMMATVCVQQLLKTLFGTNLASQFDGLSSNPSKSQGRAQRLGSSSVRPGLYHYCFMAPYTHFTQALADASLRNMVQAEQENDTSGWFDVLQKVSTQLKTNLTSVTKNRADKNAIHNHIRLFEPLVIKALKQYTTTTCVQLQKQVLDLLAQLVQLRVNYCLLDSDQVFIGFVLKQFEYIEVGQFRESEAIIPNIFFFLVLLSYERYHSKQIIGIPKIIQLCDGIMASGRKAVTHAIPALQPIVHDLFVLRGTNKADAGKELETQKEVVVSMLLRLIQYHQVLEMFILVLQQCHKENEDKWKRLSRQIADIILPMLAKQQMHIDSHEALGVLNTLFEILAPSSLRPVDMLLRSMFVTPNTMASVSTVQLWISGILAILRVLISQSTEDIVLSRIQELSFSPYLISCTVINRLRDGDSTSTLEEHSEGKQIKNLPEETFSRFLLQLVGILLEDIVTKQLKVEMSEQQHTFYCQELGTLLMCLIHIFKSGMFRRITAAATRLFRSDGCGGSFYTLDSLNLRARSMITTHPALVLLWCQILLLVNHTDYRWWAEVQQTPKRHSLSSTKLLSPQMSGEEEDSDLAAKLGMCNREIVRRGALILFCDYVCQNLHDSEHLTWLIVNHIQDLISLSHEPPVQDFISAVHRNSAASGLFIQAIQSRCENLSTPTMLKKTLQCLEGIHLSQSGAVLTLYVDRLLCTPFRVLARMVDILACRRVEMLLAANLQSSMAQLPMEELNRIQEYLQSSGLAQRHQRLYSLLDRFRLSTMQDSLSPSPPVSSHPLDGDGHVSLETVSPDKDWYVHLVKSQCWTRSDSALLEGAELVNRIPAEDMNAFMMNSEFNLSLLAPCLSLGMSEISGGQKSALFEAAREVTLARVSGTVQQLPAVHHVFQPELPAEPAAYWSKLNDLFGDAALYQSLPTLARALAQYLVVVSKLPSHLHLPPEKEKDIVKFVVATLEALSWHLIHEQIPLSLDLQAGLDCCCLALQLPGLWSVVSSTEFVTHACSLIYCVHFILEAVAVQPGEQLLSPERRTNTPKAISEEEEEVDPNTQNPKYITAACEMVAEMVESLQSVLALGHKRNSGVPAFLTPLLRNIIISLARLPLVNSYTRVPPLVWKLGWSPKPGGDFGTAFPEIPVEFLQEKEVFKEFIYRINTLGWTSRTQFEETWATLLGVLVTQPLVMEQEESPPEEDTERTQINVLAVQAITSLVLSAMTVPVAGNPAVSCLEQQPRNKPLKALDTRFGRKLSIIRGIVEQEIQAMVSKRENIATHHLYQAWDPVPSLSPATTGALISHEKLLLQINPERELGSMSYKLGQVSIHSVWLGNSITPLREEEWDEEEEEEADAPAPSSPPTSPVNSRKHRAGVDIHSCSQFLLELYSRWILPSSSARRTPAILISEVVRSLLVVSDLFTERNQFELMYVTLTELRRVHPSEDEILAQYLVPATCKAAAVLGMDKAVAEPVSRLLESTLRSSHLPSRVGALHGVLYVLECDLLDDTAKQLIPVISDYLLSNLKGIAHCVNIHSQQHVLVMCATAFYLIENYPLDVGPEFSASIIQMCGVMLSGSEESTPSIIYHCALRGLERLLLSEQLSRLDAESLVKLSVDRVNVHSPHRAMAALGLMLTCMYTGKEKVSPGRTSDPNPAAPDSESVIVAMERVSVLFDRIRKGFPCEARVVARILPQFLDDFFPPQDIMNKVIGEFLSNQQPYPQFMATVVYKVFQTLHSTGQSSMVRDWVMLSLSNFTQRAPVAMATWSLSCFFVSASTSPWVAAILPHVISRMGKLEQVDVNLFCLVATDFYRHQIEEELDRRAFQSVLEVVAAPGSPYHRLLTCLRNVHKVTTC
Pf apPOL inh – Pf-apPOL DNA polymerase inhibition; Recombinant Pf-apPOL, molecular beacon fluorescence, 1.5 h; inhibition, % at 10 µM; 0.25% of 210,000 active
* marks the source's active call; other numbers are inactive results; . = no result given. Rule as the data show it: active = inhibition above about 50%; inactive = the rest.

SMILES	mHTT CaM bind	Pf apPOL inh
Cc1[nH]c2c(c1C)C(=O)CC(C)(C)C2	68.0*	.
COc1cc(C(=O)N2CCCC(C)(C(=O)NCc3cccc(F)c3)C2)cc(OC)c1OC (stereo not drawn)	-5.7	3.3
CCC(NS(=O)(=O)c1ccc(OC)cc1)C(=O)NCc1ccc2c(c1)OCO2 (stereo not drawn)	0.0	-5.6
CCCCOc1cc(OCCCC)c2c3c(c(=O)oc2c1)CCCC3	-10.4	3.0
CCCCN(CCCC)C(=C(Cl)Cl)C(=C1NCCN1)[N+](=O)[O-]	3.0	-10.7
Cc1ccc(S(=O)(=O)N2CCc3ccccc32)cc1[N+](=O)[O-]	12.8	-0.7
COc1ccccc1CNC(=O)c1ccc2[nH]c3c(c2c1)CN(C(C)=O)CC3	27.7	-1.5
COc1ccc(NC(=O)COc2ccc([N+](=O)[O-])cc2)c(OC)c1	-1.7	-8.0
COc1ccc(NC(=O)c2ncn[nH]2)cc1	-1.1	2.3
O=C(Nc1nnc(SCc2ccccc2F)s1)c1ccccc1F	0.4	0.4
COc1ccc(N2CCN(C(=O)c3ccc4c(c3)N(C)C(=O)C3CCCCN43)CC2)cc1 (stereo not drawn)	7.5	-1.1
CC(O)=C1C(=O)NC23CCCCC2C1c1ccccc1O3 (stereo not drawn)	1.1	2.1
COc1ccc(O)c(C(=O)CC(=O)c2ccccc2C)c1	62.4*	-9.6
CC(C)C1C(=O)N(Cc2cn(CCC3OCCCO3)nn2)CCS(=O)(=O)N1Cc1ccc(-c2cccc(N(C)C)c2)cc1 (stereo not drawn)	61.1*	-6.3
Cc1cc(C(=O)N2CCC(Cn3ccnc3)CC2)c(C)o1	-7.8	-1.2
COc1ccccc1CNC(=O)c1cc2ccncc2n1C	-2.9	-2.3
Cc1nc(N)[nH]c(=O)c1Oc1ccccc1	-1.8	-2.3
CSc1nnc2c(n1)OC(c1cc3c(cc1[N+](=O)[O-])OCO3)N(C(C)=O)c1ccccc1-2 (stereo not drawn)	10.0	0.8
O[C@H]1CN(CC2CCCCC2)[C@@H](c2ccc(Cl)cc2)C[C@@H]1n1cc(-c2ccc(F)cc2)nn1	15.9	2.3
CN(C)c1ccc(NC(=O)c2ccc(N(C)C)cc2)cc1	72.2*	-2.7
Cc1c(C)n(CC(O)CNc2ccc(Br)cc2)c2ccccc12 (stereo not drawn)	100.0*	6.0
Cn1c(=O)cc2c3c(c(Br)ccc31)C(=O)c1ccccc1-2	2.0	-1.6
O=C(O)c1cc(-c2ccccc2)nc2ccccc12	-1.8	-0.8
COc1ccccc1C(=O)Nc1cnc(N2CCCC2)nc1	-2.8	-1.9
O=C(c1n[nH]c2c1CCCC2)N1CCCC2(C1)Nc1ccccc1NC2=NC1CCCC1 (stereo not drawn)	92.1*	-2.4
SMILES	mHTT CaM bind	Pf apPOL inh
COCOCCn1cc(CN2CCS(=O)(=O)N(Cc3ccc(-c4ccc(F)cc4)cc3)C(C)C2=O)nn1 (stereo not drawn)	62.6*	14.0
Cc1ccc(C)c(N2CCN(C(=O)CCC(=O)N3CCCn4nc(C)cc43)CC2)c1	46.4	0.8
O=C(c1cc(Cl)cc(Cl)c1)N1CCC(=O)N([C@H](COCc2ccccc2)Cc2ccccc2)CC1	92.2*	-2.6
Cc1ccc(S(=O)(=O)N2CCN(C(=O)c3ccccc3)C2)cc1	-5.0	-1.9
O=[N+]([O-])c1ccc(Nc2nc(-c3ccccn3)cs2)cc1	48.0	4.8
O=C(Nc1ncccc1Cl)c1cccc(F)c1	2.5	-95.9
COc1ccc(CNC(=O)c2ncn[nH]2)cc1	87.0*	-5.6
Cc1nc2sccn2c1-c1csc(Nc2ccccn2)n1	29.0	-0.6
COc1ccc(-c2ccc(CN3C(C(C)C)C(=O)N(Cc4cn(CCC5OCCCO5)nn4)CCS3(=O)=O)cc2)cc1OC (stereo not drawn)	44.1	5.3
CN(C)CC(O)Cn1c2ccccc2c2ccccc21 (stereo not drawn)	0.6	-9.9
CN(C)c1ccc(C2CC(c3ccccc3)=NN2C(=O)c2ccc(F)cc2)cc1[N+](=O)[O-] (stereo not drawn)	55.0*	-1.2
Cc1ccc(NC(=O)Cc2nc(-c3cccnc3)n[nH]2)cc1	-2.8	0.2
C=CCSc1nc2c(c(-c3ccc(C)o3)c1C#N)CCCC2	-24.0	-24.2
O=S(=O)(Nc1ccccc1)c1ccc(Cl)cc1I	.	6.9
Nc1nc(SCC(=O)Nc2ccc(S(N)(=O)=O)cc2)nc2sc3c(c12)CCCC3	29.2	-0.7
COc1cc(Cl)c(C)cc1NC(=O)c1cccnc1	-5.2	97.3*
COc1ccc2oc(=Nc3ccccc3F)c(C(=O)NC(C)=O)cc2c1	4.0	92.1*
CC(C)c1ccc(OCC(=O)Nc2nnc(-c3ccc(Br)o3)o2)cc1	52.3*	36.6
Cc1ccc(Cn2nc(C(=O)ON=C(N)c3ccccc3)cc2C)cc1	.	-12.2
COc1ccccc1NC(=O)c1c(NC(=O)c2ccccc2Cl)sc2c1CCCC2	-7.3	-3.4
O=C(c1ccc(Sc2cccc(Cl)c2)c([N+](=O)[O-])c1)N1CCN(c2ccccn2)CC1	20.0	-6.7
O=C(c1nnn(-c2ccccc2F)c1-c1ccccn1)N1CC=C(c2ccccc2)CC1	84.0*	-9.5
Cn1c(N2CCC(C(=O)Nc3ccc4c(c3)OCCO4)CC2)cc(=O)n(C)c1=O	57.5*	2.4
Cc1ccc(C(C)C)c(OCCCn2c(CO)nc3ccccc32)c1	64.7*	-6.2
O=C(Cc1cccc(F)c1)N1CCC2(CC1)Nc1ccccc1-n1cccc12	59.1*	1.4
SMILES	mHTT CaM bind	Pf apPOL inh
CC1=Nc2cc(C(=O)NCCN3CCOCC3)ccc2Sc2ccc(Cl)cc21	39.0	-19.7
FC(F)(F)c1ccncc1-c1nnc(-c2cccc(Cl)c2)o1	.	-5.4
Cc1c(-c2ccc(C3NC(C(=O)O)CS3)o2)cccc1[N+](=O)[O-] (stereo not drawn)	52.0*	-2.9
Cc1cc(C)n(C(CC(=O)O)C(=O)O)n1 (stereo not drawn)	-3.4	0.4
O=[N+]([O-])c1cc(Cl)ccc1Sc1ccccc1	.	7.1
COc1c(-c2cc(C(F)(F)C(F)F)[nH]n2)c(O)c(OC)c2occc12	20.7	-2.6
Cc1ccc(C(=O)N2CCC(CCNS(=O)(=O)c3cccs3)CC2)cc1	43.5	-4.7
Cc1ccccc1NC(=O)C1CC(Cl)=CCC1C(=O)O (stereo not drawn)	-3.9	64.4*
CN(C)Cc1c(O)ccc2c(=O)c(Oc3ccc4ccccc4c3)c(C(F)(F)F)oc12	76.0*	-1.3
CSc1nc2ccccc2n1CC(=O)Nc1ccc(F)cc1	-0.8	-0.9
Cc1ccsc1C1C=C(c2ccc(Cl)cc2)Nc2nnnn21 (stereo not drawn)	-2.0	-5.8
O=C1c2ccc(-c3nc4ccccc4o3)cc2C(=O)N1c1ccc([N+](=O)[O-])cc1	8.0	-2.9
CCN(CC)C(=O)c1cc2c(s1)CCC(C(=O)NCc1ccco1)C2 (stereo not drawn)	9.2	2.3
O=C(Nc1ccc(N2CCCN(C(=O)C3CC3)CC2)cc1)c1cc(-c2ccccc2)on1	12.8	-3.5
Cc1ccc(C(=O)N2CC3CC(NC(=O)c4cccs4)C2C3)cn1 (stereo not drawn)	-1.3	-3.2
CCN1CCN(C(=O)c2c(C(C)C)nn(-c3cccc(F)c3)c2C(C)C)CC1	8.0	-9.1
O=c1c2c3c(sc2nc2c4ccccc4c(NCC4CCCO4)nn12)CCCC3 (stereo not drawn)	65.1*	-0.2
OC(COCC12CC3CC(CC(C3)C1)C2)CN1CCN(c2cccc(Cl)c2)CC1 (stereo not drawn)	98.7*	-2.6
CC(C)c1nncn1C1CCN(C(=O)Cc2cccs2)C1 (stereo not drawn)	2.8	5.4
O=C(C1=CN(c2cccc(Cl)c2)c2ccccc2S1(=O)=O)N1CCCCC1	5.0	-2.0
CS(=O)(=O)c1ccc(Sc2cccc3cccnc23)c([N+](=O)[O-])c1	4.3	1.0

Assay outcomes as filed in PubChem BioAssay.
